Where “and” joins values, the source holds several entries; their conditions need not be identical. Identical values can stand only once. The source holds several records for some structures; these can differ, active in one and inactive in another. Calls of active or inactive are those of the source. Rule for the calls: active = hit-call score of the fitted dose curve at least 0.9, where 1 is the maximum; inactive = score below 0.9.
read-out: Interleukin-8 (IL8), CXCL8 (gene 3576); assay: BSK_SAg_IL8: BioMAP Diversity Plus: SAg Assay for Interleukin-8 (IL8) Biomarker Activity (AID 2283094); settings: primary human HUVEC with PBMC; actives raise or lower the signal
Method in brief: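 Human umbilical vein endothelial cells co-cultured with PBMC, stimulated with superantigen; IL-8 measured by ELISA 24 h after chemical dosing. Bidirectional fitting versus DMSO; SRB staining in parallel cultures tracks cytotoxicity.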

| Compound | outcome | AC50 |
| --- | --- | --- |
| O=C(c1ccccc1)c1ccc(O)cc1O | inactive |  |
| Nc1cc([N+](=O)[O-])cc(Cl)c1O | inactive |  |
| O=S(=O)(O)CCC(F)(F)C(F)(F)C(F)(F)C(F)(F)F | inactive |  |
| O=C=NCc1cccc(CN=C=O)c1 | inactive |  |
| O=C=Nc1cccc2c(N=C=O)cccc12 | inactive |  |
| CCN(CC)c1ccc2c(c1)Oc1cc(N(CC)CC)ccc1C21OC(=O)c2ccccc21 |  | 10 µM (active) |
| NS(=O)(=O)C(F)(F)C(F)(F)C(F)(F)C(F)(F)C(F)(F)C(F)(F)F | inactive | 30 µM (active) |
| OC(O)C(F)(F)C(F)(F)F | inactive |  |
| O=C(O)C(F)(F)C(F)(F)C(F)(F)OC(F)(C(F)(F)F)C(F)(F)F | inactive |  |
| OCCCC(F)(F)C(F)(F)C(F)(F)C(F)(F)C(F)(F)C(F)(F)C(F)(F)C(F)(F)F |  | 43.2 µM (active) and 37 µM (active) |
| C=CC(=O)OCC(F)(F)C(F)(F)C(F)(F)C(F)(F)C(F)(F)C(F)(F)C(F)(F)C(F)F | inactive | 20.8 µM (active) |
| C=CC(=O)OCC(F)(F)C(F)(F)C(F)(F)COC(=O)C=C |  | 14.2 µM (active) and 5.57 µM (active) |
| O=C(O)C(F)(F)C(F)(F)C(F)(F)C(=O)O | inactive |  |
| CCOC(=O)CC(=O)C(F)(F)C(F)(F)F | inactive |  |
| C=C(C)C(=O)OCC(F)(F)C(F)(F)C(F)(F)C(F)F | inactive |  |
| CC(C)(C)c1cc(CCC(=O)NCCCCCCNC(=O)CCc2cc(C(C)(C)C)c(O)c(C(C)(C)C)c2)cc(C(C)(C)C)c1O | inactive |  |
| Brc1nc2ccccc2s1 | inactive |  |
| NC(O)(C(F)(F)F)C(F)(F)F | inactive |  |

| Compound | outcome | AC50 |
| --- | --- | --- |
| O=S(=O)(OCC(F)(F)F)C(F)(F)C(F)(F)C(F)(F)C(F)(F)F | inactive | 30 µM (active) |
| CCN(CC)c1ccc(C=O)cc1 | inactive |  |
| O=S(=O)(O)CCC(F)(F)C(F)(F)C(F)(F)C(F)(F)C(F)(F)C(F)(F)C(F)(F)C(F)(F)F | inactive |  |
| CNS(=O)(=O)C(F)(F)C(F)(F)C(F)(F)C(F)(F)C(F)(F)C(F)(F)C(F)(F)C(F)(F)F | inactive |  |
| NCC(F)(F)C(F)(F)C(F)(F)C(F)(F)C(F)(F)C(F)(F)F | inactive |  |
| O=C(O)CCC(F)(F)C(F)(F)C(F)(F)C(F)(F)C(F)(F)C(F)(F)C(F)(F)F | inactive |  |
| OCCCCC(F)(F)C(F)(F)C(F)(F)C(F)(F)F | inactive |  |
| O=C1c2c(O)ccc(Nc3ccc(CCO)cc3)c2C(=O)c2c([N+](=O)[O-])ccc(O)c21 |  | 0.379 µM (active) |
| CCOC(C=C(C)CCC=C(C)C)OCC | inactive |  |
| O=C1C=CC(=O)N1c1ccc(Cc2ccc(N3C(=O)C=CC3=O)cc2)cc1 |  | 4.35 µM (active) |
| O=C(O)C(F)(F)C(F)(F)C(F)(F)OC(F)(F)F | inactive |  |
| OCC(F)(F)C(F)(F)C(F)(F)C(F)(F)C(F)(F)C(F)(F)C(F)(F)C(F)(F)CO | inactive |  |
| C=CC(=O)OCCC(F)(F)C(F)(F)C(F)(F)C(F)(F)F |  | 33 µM (active) and 30.1 µM (active) |
| O=S(=O)(Cl)C(F)(F)C(F)(F)C(F)(F)C(F)(F)C(F)(F)C(F)(F)C(F)(F)C(F)(F)F | inactive |  |
| COC(F)(C(F)F)C(F)(F)F (centres undefined) | inactive |  |
| Cc1ccc(S(=O)(=O)C(I)I)cc1 |  | 4.27 µM (active) |
| FC(F)(F)C(F)(F)C(F)(F)CC1CO1 (centres undefined) | inactive |  |

read-out: not listed separately; assay: BSK_SAg_Proliferation: Cell Proliferation Assessment in the BioMAP Diversity Plus: SAg Assay (AID 2283095); settings: primary human HUVEC with PBMC
Method in brief: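 Human umbilical vein endothelial cells co-cultured with PBMC; sulforhodamine B total-protein staining (0.1% SRB after 10% TCA fixation, absorbance 560 nm) at 96 h in sub-confluent culture. Fitted bidirectionally against DMSO.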

| Compound | outcome | AC50 |
| --- | --- | --- |
| O=C(c1ccccc1)c1ccc(O)cc1O | inactive |  |
| Nc1cc([N+](=O)[O-])cc(Cl)c1O | inactive |  |
| O=S(=O)(O)CCC(F)(F)C(F)(F)C(F)(F)C(F)(F)F | inactive |  |
| O=C=NCc1cccc(CN=C=O)c1 | inactive |  |
| O=C=Nc1cccc2c(N=C=O)cccc12 | inactive |  |
| CCN(CC)c1ccc2c(c1)Oc1cc(N(CC)CC)ccc1C21OC(=O)c2ccccc21 |  | 10 µM (active) |
| NS(=O)(=O)C(F)(F)C(F)(F)C(F)(F)C(F)(F)C(F)(F)C(F)(F)F | inactive |  |
| OC(O)C(F)(F)C(F)(F)F | inactive |  |
| O=C(O)C(F)(F)C(F)(F)C(F)(F)OC(F)(C(F)(F)F)C(F)(F)F | inactive |  |
| OCCCC(F)(F)C(F)(F)C(F)(F)C(F)(F)C(F)(F)C(F)(F)C(F)(F)C(F)(F)F |  | 10.2 µM (active) and 14.6 µM (active) |
| C=CC(=O)OCC(F)(F)C(F)(F)C(F)(F)C(F)(F)C(F)(F)C(F)(F)C(F)(F)C(F)F |  | 36.8 µM (active) and 27.1 µM (active) |
| C=CC(=O)OCC(F)(F)C(F)(F)C(F)(F)COC(=O)C=C |  | 6.99 µM (active) and 5.35 µM (active) |
| O=C(O)C(F)(F)C(F)(F)C(F)(F)C(=O)O | inactive |  |
| CCOC(=O)CC(=O)C(F)(F)C(F)(F)F | inactive |  |
| C=C(C)C(=O)OCC(F)(F)C(F)(F)C(F)(F)C(F)F | inactive |  |
| CC(C)(C)c1cc(CCC(=O)NCCCCCCNC(=O)CCc2cc(C(C)(C)C)c(O)c(C(C)(C)C)c2)cc(C(C)(C)C)c1O | inactive |  |
| Brc1nc2ccccc2s1 | inactive |  |
| NC(O)(C(F)(F)F)C(F)(F)F | inactive |  |

| Compound | outcome | AC50 |
| --- | --- | --- |
| O=S(=O)(OCC(F)(F)F)C(F)(F)C(F)(F)C(F)(F)C(F)(F)F | inactive |  |
| CCN(CC)c1ccc(C=O)cc1 | inactive |  |
| O=S(=O)(O)CCC(F)(F)C(F)(F)C(F)(F)C(F)(F)C(F)(F)C(F)(F)C(F)(F)C(F)(F)F | inactive |  |
| CNS(=O)(=O)C(F)(F)C(F)(F)C(F)(F)C(F)(F)C(F)(F)C(F)(F)C(F)(F)C(F)(F)F | inactive |  |
| NCC(F)(F)C(F)(F)C(F)(F)C(F)(F)C(F)(F)C(F)(F)F | inactive |  |
| O=C(O)CCC(F)(F)C(F)(F)C(F)(F)C(F)(F)C(F)(F)C(F)(F)C(F)(F)F | inactive |  |
| OCCCCC(F)(F)C(F)(F)C(F)(F)C(F)(F)F | inactive |  |
| O=C1c2c(O)ccc(Nc3ccc(CCO)cc3)c2C(=O)c2c([N+](=O)[O-])ccc(O)c21 |  | 20 µM (active) |
| CCOC(C=C(C)CCC=C(C)C)OCC |  | 34.4 µM (active) |
| O=C1C=CC(=O)N1c1ccc(Cc2ccc(N3C(=O)C=CC3=O)cc2)cc1 |  | 3.92 µM (active) |
| O=C(O)C(F)(F)C(F)(F)C(F)(F)OC(F)(F)F | inactive |  |
| OCC(F)(F)C(F)(F)C(F)(F)C(F)(F)C(F)(F)C(F)(F)C(F)(F)C(F)(F)CO | inactive | 45.5 µM (active) |
| C=CC(=O)OCCC(F)(F)C(F)(F)C(F)(F)C(F)(F)F |  | 30 µM (active) |
| O=S(=O)(Cl)C(F)(F)C(F)(F)C(F)(F)C(F)(F)C(F)(F)C(F)(F)C(F)(F)C(F)(F)F | inactive |  |
| COC(F)(C(F)F)C(F)(F)F (centres undefined) | inactive |  |
| Cc1ccc(S(=O)(=O)C(I)I)cc1 |  | 0.866 µM (active) |
| FC(F)(F)C(F)(F)C(F)(F)CC1CO1 (centres undefined) | inactive |  |

— PubChem BioAssay (EPA / NIEHS)
